Where a name gives a salt, the structure may show the parent alone.

This assay has as its system Klebsiella aerogenes DSM 30053. In words: growth (OD595) fold change vs plate DMSO controls (fold change (ratio)); higher = more growth. Conditions: incubation time: 27 h, anaerobic, 37 °C. The method in brief:
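Absorbance at 595 nm was read after shaking the anaerobic mGAM cultures, which had grown in 96-well plates for 27 h at 37 °C. After blank subtraction and background correction against 20 µM compound solutions in water, a calibration factor of 5 gave OD values. Growth is the fold change against the median of the plate's DMSO controls. Values are the mean of 2 biological replicates, with fold changes above 1.5 set to NA.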
With `CN[C@H](CC(C)C)C(=O)N[C@H]1C(=O)N[C@@H](CC(N)=O)C(=O)N[C@H]2C(=O)N[C@H]3C(=O)N[C@H](C(=O)N[C@H](C(=O)O)c4cc(O)cc(O)c4-c4cc3ccc4O)[C@H](O)c3ccc(c(Cl)c3)Oc3cc2cc(c3O[C@@H]2O[C@H](CO)[C@@H](O)[C@H](O)[C@H]2O[C@H]2C[C@](C)(N)[C@H](O)[C@H](C)O2)Oc2ccc(cc2Cl)[C@H]1O` [Vancomycin hydrochloride] (20 µM), the growth turned out to be 1.01.
In the case of `OC[C@H]1OC(O)[C@H](O)[C@H](O)[C@@H]1O` (stereo partly drawn) [D-allose] (50 µM), the growth was 0.98.
For `COC1=CC(=O)C[C@@H](C)[C@]12Oc1c(Cl)c(OC)cc(OC)c1C2=O` [Griseofulvin] (20 µM), the growth was found to be 0.922.
On to `CN1CCN(CCCN2c3ccccc3Sc3ccc(C(F)(F)F)cc32)CC1` [Trifluoperazine dihydrochloride] (20 µM), for which the growth turned out to be 1.05.
Take `CCCN(CCC)S(=O)(=O)c1ccc(C(=O)O)cc1` [Probenecid] (20 µM): the growth worked out at 1.17.
With `C#C[C@]1(O)CC[C@H]2[C@@H]3CCC4=CC(=O)CC[C@@H]4[C@H]3CC[C@@]21C` [Norethindrone] (20 µM), the growth was determined as 1.
Take `NC(=O)c1ncn([C@@H]2O[C@H](CO)[C@@H](O)[C@H]2O)n1` [Ribavirin] (20 µM): the growth amounted to 0.979.
For the compound `Cc1c(O)cccc1C(=O)N[C@@H](CSc1ccccc1)[C@H](O)CN1C[C@H]2CCCC[C@H]2C[C@H]1C(=O)NC(C)(C)C` [Nelfinavir mesylate] (20 µM), the growth worked out at 1.01.
For `CC1(C)S[C@@H]2[C@H](NC(=O)Cc3ccccc3)C(=O)N2[C@H]1C(=O)O` [Benzylpenicillin sodium] (20 µM), the growth was 1.1.
Turning to `COC(=O)Nc1nc2cc([S+]([O-])c3ccccc3)ccc2[nH]1` (centres undefined) [Oxfendazole] (20 µM), the growth turned out to be 1.01.
Take `CCCc1nc(C)c2c(=O)nc(-c3cc(S(=O)(=O)N4CCN(CC)CC4)ccc3OCC)[nH]n12` [Vardenafil] (20 µM): the growth is 1.01.
Take `NS(=O)(=O)c1cc(C(=O)O)cc(N2CCCC2)c1Oc1ccccc1` [Piretanide] (20 µM): the growth came out at 0.997.
Consider `C[C@H]1C[C@@H]2[C@H]([C@@H](O)C[C@@]3(C)[C@H]2CC[C@]3(O)C(=O)CO)[C@@]2(C)C=CC(=O)C=C12` [Methylprednisolone, 6-alpha] (20 µM), for which the growth amounted to 1.01.
In the case of `Oc1ccc2ccccc2c1N=Nc1ccccc1` [Sudan I (1-phenylazo-2-hydroxynaphthalene)] (20 µM), the growth stood at 1.08.
`CC(=O)OCC(=O)[C@@]1(O)CC[C@H]2[C@@H]3CCC4=CC(=O)CC[C@]4(C)[C@H]3[C@@H](O)C[C@@]21C` [Cortisol acetate] (20 µM): the growth was determined as 1.04.
For `CCN(CC)CCNc1ccc(CO)c2sc3ccccc3c(=O)c12` [Hycanthone] (20 µM), the growth was found to be 1.03.
For the compound `CC(=O)NC[C@H]1CN(c2ccc(N3CCOCC3)c(F)c2)C(=O)O1` [Linezolid] (20 µM), the growth is 0.985.
In the case of `NNC(=O)c1ccncc1` [Isoniazid] (20 µM), the growth amounted to 0.936.
`O=C(NCCO[N+](=O)[O-])c1cccnc1` [Nicorandil] (20 µM): the growth was determined as 0.928.
As for `CC(=O)[C@H]1CC[C@H]2[C@@H]3CC=C4C[C@@H](O)CC[C@]4(C)[C@H]3CC[C@]12C` [Pregnenolone] (20 µM), the growth was determined as 1.
`OC[C@@H](O)[C@@H](O)[C@H](O)[C@H](O)CO` [Mannitol] (50 µM): the growth was determined as 0.982.
For the compound `CC[C@@]1(O)C(=O)OCc2c1cc1n(c2=O)Cc2cc3c(CN(C)C)c(O)ccc3nc2-1` [Topotecan] (20 µM), the growth was 0.991.
`CCCCc1ncc(/C=C(\Cc2cccs2)C(=O)O)n1Cc1ccc(C(=O)O)cc1` [Eprosartan mesylate] (20 µM): the growth came out at 1.16.
As for `CCN(CC)CC(=O)Nc1c(C)cccc1C` [Lidocaine hydrochloride] (20 µM), the figure is 0.979; as for `CC(C)c1nc(CN(C)C(=O)N[C@H](C(=O)N[C@@H](Cc2ccccc2)C[C@H](O)[C@H](Cc2ccccc2)NC(=O)OCc2cncs2)C(C)C)cs1` [Ritonavir] (20 µM), 0.987.
As for `O=C(OCCOCCO)c1ccccc1Nc1cccc(C(F)(F)F)c1` [Etofenamate] (20 µM), the growth turned out to be 1.1.
For `CCCCOc1ccc(CC(=O)NO)cc1` [Bufexamac] (20 µM), the growth is 0.846.
Take `Cc1scc2c1N(C(=O)CN1CCN(C)CC1)c1ccccc1NC2=O` [Telenzepine dihydrochloride] (20 µM): the growth was 1.
`OC[C@H]1O[C@H](O[C@H]2O[C@H](CO)[C@@H](O)[C@H](O)[C@H]2O)[C@H](O)[C@@H](O)[C@@H]1O` [Trehalose] (50 µM): the growth came out at 1.03.
Consider `NCCCC(O)(P(=O)(O)O)P(=O)(O)O` [Alendronate sodium] (20 µM), for which the growth stood at 1.1.
Consider `CC(=O)Nc1ccc(CC(=O)O)cc1` [Actarit] (20 µM), for which the growth was determined as 1.03.
`CCCCc1cc2ccccc2c(OCCN(C)C)n1` [Dimethisoquin hydrochloride] (20 µM): the growth is 1.1.
As for `CC[C@H]1OC(=O)C[C@@H](O)[C@H](C)[C@@H](O[C@@H]2O[C@H](C)[C@@H](O[C@H]3C[C@@](C)(O)[C@@H](O)[C@H](C)O3)[C@H](N(C)C)[C@H]2O)[C@@H](CC=O)C[C@@H](C)C(=O)/C=C/C(C)=C/[C@@H]1CO[C@@H]1O[C@H](C)[C@@H](O)[C@@H](OC)[C@H]1OC` [Tylosin] (20 µM), the growth was found to be 0.966.
For `CN(C)CCC=C1c2ccccc2C=Cc2ccccc21` [Cyclobenzaprine hydrochloride] (20 µM), the growth was 0.985.
Consider `CC(=C(CCO)SSCC1CCCO1)N(C=O)Cc1cnc(C)nc1N` (stereo in doubt) [Fursultiamine hydrochloride] (20 µM), for which the growth worked out at 0.989.
In the case of `CCOC(=O)O[C@]1(C(=O)OCCl)CC[C@H]2[C@@H]3CCC4=CC(=O)C=C[C@]4(C)[C@H]3[C@@H](O)C[C@@]21C` [Loteprednol etabonate] (20 µM), the growth turned out to be 1.08.
As to `N[C@@H](CSCCCO)C(=O)O` [Fudosteine] (20 µM), the growth turned out to be 1.01.
With `CC1=C(C)C(=O)C(C(CCCCCC(=O)O)c2ccccc2)=C(C)C1=O` (centres undefined) [Seratrodast] (20 µM), the growth was 1.
Regarding `C[C@]12C=CC(=O)C=C1CC[C@@H]1[C@@H]2C(=O)C[C@@]2(C)[C@H]1CC[C@]2(O)C(=O)CO` [Prednisone] (20 µM), the growth came out at 1.08.

The values are drawn from the supplement of paper PMC12494721.
